From PMC4336329 (PLoS ONE, 2015)
Screen size: about 310,000 compounds; about 14,000 (4.5%) showed an effect of 50% or more. The effect is printed as a negative number. For the sample, strong results were picked, then their nearest neighbours and some compounds at random.

The molecules below were run against human ether-à-go-go-related gene (hERG) potassium channel (human, UniProt Q12809) (assay: primary screen, population patch clamp on CHO cells stably expressing hERG; higher = less effect of the substance).
Sequence of human ether-à-go-go-related gene (hERG) potassium channel (Q12809 whole entry, looked up): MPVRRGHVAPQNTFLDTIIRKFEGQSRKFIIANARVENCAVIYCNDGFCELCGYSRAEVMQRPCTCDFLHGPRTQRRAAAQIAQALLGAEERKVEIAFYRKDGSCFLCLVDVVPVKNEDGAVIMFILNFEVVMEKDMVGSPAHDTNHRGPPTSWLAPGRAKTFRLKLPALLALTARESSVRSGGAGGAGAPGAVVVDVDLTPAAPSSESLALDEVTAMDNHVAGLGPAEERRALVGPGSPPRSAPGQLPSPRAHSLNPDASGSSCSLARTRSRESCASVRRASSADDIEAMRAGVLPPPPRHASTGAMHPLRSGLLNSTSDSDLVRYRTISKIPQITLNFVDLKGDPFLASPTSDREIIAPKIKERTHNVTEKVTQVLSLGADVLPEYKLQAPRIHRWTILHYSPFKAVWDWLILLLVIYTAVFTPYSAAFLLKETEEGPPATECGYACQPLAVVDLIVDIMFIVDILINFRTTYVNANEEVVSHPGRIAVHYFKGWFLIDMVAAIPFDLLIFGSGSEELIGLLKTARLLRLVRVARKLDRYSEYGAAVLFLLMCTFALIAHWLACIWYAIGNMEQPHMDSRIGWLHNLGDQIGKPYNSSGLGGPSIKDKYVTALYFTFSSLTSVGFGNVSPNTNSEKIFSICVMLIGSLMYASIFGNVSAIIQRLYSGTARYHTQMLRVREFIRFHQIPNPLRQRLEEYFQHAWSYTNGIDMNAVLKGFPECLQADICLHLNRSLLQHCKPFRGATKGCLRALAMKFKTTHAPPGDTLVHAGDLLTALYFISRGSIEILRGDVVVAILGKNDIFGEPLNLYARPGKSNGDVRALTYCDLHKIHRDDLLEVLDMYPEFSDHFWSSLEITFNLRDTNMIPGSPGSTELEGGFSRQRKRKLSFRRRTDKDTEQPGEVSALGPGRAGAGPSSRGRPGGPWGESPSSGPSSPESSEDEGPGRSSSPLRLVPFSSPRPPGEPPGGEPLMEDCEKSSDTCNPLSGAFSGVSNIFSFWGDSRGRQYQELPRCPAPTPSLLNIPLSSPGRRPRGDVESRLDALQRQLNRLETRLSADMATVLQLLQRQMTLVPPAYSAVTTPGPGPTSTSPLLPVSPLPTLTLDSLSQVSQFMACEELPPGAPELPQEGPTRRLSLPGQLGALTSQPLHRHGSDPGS
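Note: peak tail current of the secondary pulse compared with the same well before compound.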

| Structure (SMILES) | hERG current change (%, negative = inhibition) at 10uM [%] |
| --- | --- |
| CC1(C)C(=O)Nc2ccccc2N1C(=O)COC(=O)CSc1ccc(Cl)cc1 | 18.3 |
| O=C(COC(=O)/C=C/c1ccc(S(=O)(=O)N2CCOCC2)cc1)NCc1ccc(Cl)cc1 | 1.35 |
| COCCn1c(CN2CCN(c3cccc(Cl)c3)CC2)nc2c1c(=O)n(C)c(=O)n2C | -53.9 |
| OCCC1CN(CC2CC2)CCN1Cc1ccc(F)c(F)c1 (stereo not drawn) | -25.5 |
| CCN(CC)S(=O)(=O)c1cccc(N=Nc2sc(N)nc2C)c1 | -12.8 |
| CCOC(=O)c1nn(-c2ccc([N+](=O)[O-])cc2)cc1O | 2.65 |
| COc1cc(/C=C/CN2CCN(Cc3ccc(C)o3)C(CCO)C2)ccc1O (stereo not drawn) | -6.62 |
| CCCCc1nc2ccccc2c(NC(=O)CN(CC)CC)c1CCC.O=C(O)C(=O)O | -26.8 |
| O=C(COc1ccc([N+](=O)[O-])cc1)NCc1ccccc1 | -38.9 |
| COc1ccc(CCC(C)N(C)Cc2ccccc2)cc1 (stereo not drawn) | -34.8 |
| NC(=O)CC(NC(=O)c1ccccc1)c1ccc(NC2CCN(Cc3ccccc3)CC2)c([N+](=O)[O-])c1 (stereo not drawn) | 1.08 |
| CC1(C)CC(=O)C=C(Nc2ccc3c(c2)OCCO3)C1 | 17.7 |
| CN(Cc1ccccc1)C(=O)c1nc2ccccn2c1CNCCCOc1cccnc1 | -52.3 |
| COc1cc(NC(=O)Cc2ccc(F)cc2)cc(OC)c1OC | 16.2 |
| O=C(O)C(=O)O.O=C(c1ccncc1)N1CCN(C2CCCCC2)CC1 | -23.4 |
| CCN1CCN(C(=O)c2ccccc2N(Cc2ccccc2)S(=O)(=O)c2ccc(OC)cc2)CC1 | -73.1 |
| COc1ccc(N2CCN(C(=S)NCCc3ccccc3)CC2)cc1 | -5.71 |
| COc1ccc(CNC(=O)CN(Cc2ccc(F)cc2)C(=O)c2csnn2)cc1 | -70.4 |
| CC(C)CNS(=O)(=O)c1ccc(CCC(=O)N2CCN(c3ccc(F)cc3)CC2)cc1 | -50.3 |

| Structure (SMILES) | hERG current change (%, negative = inhibition) at 10uM [%] |
| --- | --- |
| O=C(Cc1ccccc1)NCc1nc2ccccc2[nH]1 | -6.31 |
| COc1ccc(CC2(CO)CCN(Cc3cnn(C)c3C)CC2)cc1 | -21.6 |
| O=C(c1ccsc1)N1CCCC(N2CCN(c3cccc(Cl)c3)CC2)C1 (stereo not drawn) | -47.1 |
| N#Cc1ccc(CSc2nnc(-c3c[nH]c4ccccc34)n2-c2ccccc2)cc1 | 5.38 |
| CC(C)Cc1ccc(C(C)C(=N)N)cc1.Cl (stereo not drawn) | -6.14 |
| CCOC(=O)N1CCC(NC(=O)Cc2ccccc2)CC1 | 15.6 |
| O=C(COc1ccccc1)NNc1nc2c(F)cc(F)cc2s1 | -62.6 |
| CC(C)(C)c1nnc(NS(=O)(=O)c2ccc([N+](=O)[O-])cc2)s1 | 28.3 |
| CCOc1ccc(-n2c(-c3ccccc3)c[nH]c2=S)cc1 | 20.6 |
| CCn1nc(C)c(CNC(=O)Nc2ccccc2C(=O)OC)c1C | 13.5 |
| O=C(NNS(=O)(=O)c1cccc(Cl)c1)c1cc(-c2ccc(F)cc2)nc2ccccc12 | 11.6 |
| COc1ccc(N2CCN(C(=O)c3ccc(CS(=O)Cc4ccc(Cl)cc4)o3)CC2)cc1 (stereo not drawn) | -50.1 |
| Cc1cccc2cc(CN(Cc3ccco3)C(=O)NC3CCCCC3)c(=O)[nH]c12 | -38.9 |
| Cc1ccc(CSCC(=O)NCCc2ccccc2)cc1 | -3.13 |
| CN(Cc1cnccn1)C(=O)C1CCC(=O)N(CCc2ccc(Cl)cc2)C1 (stereo not drawn) | -67.9 |
| CN1CCN(Cc2nc3ccccc3c(=O)[nH]2)CC1 | 6.57 |
| O=C(O)COCC(=O)NC1CCN(Cc2ccccc2)CC1 | 12.5 |
| O=C(CCN1C(=O)c2ccncc2C1=O)NCc1ccc(Cl)cc1 | -51.9 |
| O=C(CN1CCN(c2ccccc2)CC1)Nc1ccc(Oc2ccccc2)cc1 | 15.6 |

| Structure (SMILES) | hERG current change (%, negative = inhibition) at 10uM [%] |
| --- | --- |
| CC(C)c1ccc(NC(=O)CCS(=O)(=O)c2cccc3nonc23)cc1 | 1.81 |
| O=C(CSc1nc2ccccc2c(=O)n1-c1ccc(F)c(Cl)c1)Nc1cccc(S(=O)(=O)N2CCOCC2)c1 | 21.8 |
| COCCNC(=O)CN(c1cccc(OC)c1)S(=O)(=O)c1ccc(C)cc1 | -12.2 |
| Cc1cccc(C)c1NC(=O)CNC(=O)C(Cc1ccccc1)NC(=O)c1ccccc1 (stereo not drawn) | 13.5 |
| COc1ccc(N(C(C)C(=O)N/N=C/c2cc(Br)c(C)o2)S(C)(=O)=O)cc1 (stereo not drawn) | -54 |
| O=C(N/C(=C\c1ccccc1)C(=O)N1CCOCC1)c1ccccc1Br | 17.9 |
| O=C(NC(=S)N1CCN(c2ccc([N+](=O)[O-])cc2)CC1)c1ccccc1Cl | -39.8 |
| NC(=O)c1ccc[n+]([C@H]2O[C@@H](COP(=O)([O-])OP(=O)(O)OC[C@H]3O[C@@H](n4cnc5c(N)ncnc54)[C@H](O)[C@@H]3O)[C@H](O)[C@@H]2O)c1 | 12.1 |
| COC(=O)N/N=C\c1cc(Br)ccc1OCc1ccccc1 | -6.55 |
| CC(C)(C)OC(=O)N1CCC(Cc2cc(-c3ccccc3)no2)(C(=O)O)CC1 | 12.1 |
| CCCN(Cc1nnc(-c2ccccc2Cl)o1)C(=O)c1cc(S(=O)(=O)N2CCOCC2)ccc1F | -47.7 |
| CCOCC(=O)Nc1ccc(Br)c(C)c1 | 4.88 |
| O=[N+]([O-])/C(C(Cl)=C(Cl)Cl)=C(/NC1CC1)Sc1ccccc1 | 7.59 |
| CCn1c(SCC(=O)NC2CCCC2)nnc1-c1ccco1 | 14.8 |
| c1ccc(-n2cccc2)c(N2CCCCC2)c1 | 3.76 |
| CCOc1[nH]n(-c2ccccc2)c(=O)c1C=Nc1ccccc1 | -2.58 |
| CCOC(=O)c1cccc(NC(=O)CSc2nnc(-c3cccnc3)n2CC)c1 | -37.5 |
| COc1ccccc1CNC(=O)C(=O)c1cn(CC(=O)N2CCCC2)c2ccccc12 | 15.1 |
| COC(=O)Cc1ccc(NC(=S)NCc2ccc(F)cc2)cc1 | -74.4 |
